Targets with a hit are over-represented here; the source holds about 7,900 in all. About 0.6% of all pairs of compound and target were hits. Unmarked numbers belong to inactive results.
Tests used:
Assay in all cases: log2 fold change, soluble protein after heating vs DMSO (PISA); higher = thermal stabilisation; K562 cells, 10 uM, 30 min; active = over 0.2 and 3.5 SD of the protein, either way, in both replicates (recomputed)
[1] = compound: C1=CC=C(C=C1)[C@H](COC2=CC3=C(C=C2)NC(=O)N3)NC(=O)C4=CC=CN(C4=O)CC5=CC(=C(C=C5)F)F
Method in brief: (§1)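 Soluble protein was defined as the supernatant after 21,000xg for 90 min. It came from K562 cells at 2×10^6 cells/mL given 10 μM compound for 30 min, heated in aliquots for 3 min across 48°C-58°C, pooled, and extracted in PBS with 0.5% NP-40 at 4°C, and was quantified by TMTpro 16plex LC-MS/MS with equalised channel sums. Thermal stability against control samples, from duplicates, is reported as log2 fold change.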

[2] = compound: CC1=C(SC2=C1C(=N[C@H](C3=NN=C(N32)C)CC(=O)N)C4=CC=C(C=C4)Cl)C
Method in brief: as §1

[3] = compound: CC1=C2C(=CC=C1)N=C(N(C2=O)C3=CC=CC=C3C)CN4C=NC5=C(N=CN=C54)N
Method in brief: as §1

[4] = compound: Cc1sc2c(c1C)C(c1ccc(Cl)cc1)=N[C@@H](CC(=O)OC(C)(C)C)c1nnc(C)n1-2
Method in brief: as §1

[5] = compound: c1ccc([C@@H]2C[C@H]2NC2CCNCC2)cc1
Method in brief: as §1

Sequence of UniProt P20585 (P20585 whole entry, looked up): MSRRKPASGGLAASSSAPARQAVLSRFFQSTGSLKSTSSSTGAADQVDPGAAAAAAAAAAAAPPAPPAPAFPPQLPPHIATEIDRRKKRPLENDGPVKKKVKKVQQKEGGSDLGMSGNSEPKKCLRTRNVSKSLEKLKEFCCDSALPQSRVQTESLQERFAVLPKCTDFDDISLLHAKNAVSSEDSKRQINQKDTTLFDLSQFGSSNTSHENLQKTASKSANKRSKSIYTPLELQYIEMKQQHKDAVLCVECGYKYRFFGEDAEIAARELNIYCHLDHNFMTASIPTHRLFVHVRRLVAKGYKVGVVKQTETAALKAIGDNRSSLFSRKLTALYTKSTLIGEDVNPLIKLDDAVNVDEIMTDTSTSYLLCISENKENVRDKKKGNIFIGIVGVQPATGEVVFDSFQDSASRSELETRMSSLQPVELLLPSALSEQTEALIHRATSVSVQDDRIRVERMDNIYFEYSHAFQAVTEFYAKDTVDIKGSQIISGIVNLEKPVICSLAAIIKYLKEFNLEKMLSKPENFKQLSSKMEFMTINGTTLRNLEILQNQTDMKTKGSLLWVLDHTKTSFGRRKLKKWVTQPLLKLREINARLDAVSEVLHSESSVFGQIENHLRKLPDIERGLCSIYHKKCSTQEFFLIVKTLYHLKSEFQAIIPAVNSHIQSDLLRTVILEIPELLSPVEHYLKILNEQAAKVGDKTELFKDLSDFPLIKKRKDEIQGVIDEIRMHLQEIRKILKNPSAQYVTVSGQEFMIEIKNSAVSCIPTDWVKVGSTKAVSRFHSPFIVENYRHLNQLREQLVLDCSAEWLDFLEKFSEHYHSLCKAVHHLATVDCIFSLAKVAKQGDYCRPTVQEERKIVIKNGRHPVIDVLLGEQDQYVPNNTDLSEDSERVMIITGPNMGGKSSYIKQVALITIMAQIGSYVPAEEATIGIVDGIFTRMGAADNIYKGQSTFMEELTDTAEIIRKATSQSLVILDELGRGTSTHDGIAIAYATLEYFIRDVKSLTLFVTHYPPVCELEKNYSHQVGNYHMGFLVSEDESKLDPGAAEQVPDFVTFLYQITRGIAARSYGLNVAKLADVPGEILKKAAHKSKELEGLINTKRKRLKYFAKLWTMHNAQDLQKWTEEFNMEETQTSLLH
Sequence of UniProt Q96IV0 (Q96IV0 whole entry, looked up): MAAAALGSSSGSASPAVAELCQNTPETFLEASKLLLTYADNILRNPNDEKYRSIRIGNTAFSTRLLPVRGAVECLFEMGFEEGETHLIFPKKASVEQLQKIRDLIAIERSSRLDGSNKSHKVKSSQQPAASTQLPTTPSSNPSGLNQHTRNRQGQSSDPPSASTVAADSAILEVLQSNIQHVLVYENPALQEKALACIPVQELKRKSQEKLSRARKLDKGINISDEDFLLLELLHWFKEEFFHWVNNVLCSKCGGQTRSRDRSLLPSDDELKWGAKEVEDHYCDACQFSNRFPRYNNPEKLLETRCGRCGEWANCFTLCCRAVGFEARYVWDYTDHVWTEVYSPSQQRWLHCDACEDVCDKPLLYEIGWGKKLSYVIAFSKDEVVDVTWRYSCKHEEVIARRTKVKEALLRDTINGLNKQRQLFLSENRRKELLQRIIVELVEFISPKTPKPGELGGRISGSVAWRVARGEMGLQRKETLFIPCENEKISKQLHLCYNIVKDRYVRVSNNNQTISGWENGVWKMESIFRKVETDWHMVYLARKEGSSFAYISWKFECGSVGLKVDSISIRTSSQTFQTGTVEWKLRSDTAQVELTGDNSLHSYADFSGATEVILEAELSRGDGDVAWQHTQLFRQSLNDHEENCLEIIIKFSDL
Sequence of UniProt P43246 (P43246 whole entry, looked up): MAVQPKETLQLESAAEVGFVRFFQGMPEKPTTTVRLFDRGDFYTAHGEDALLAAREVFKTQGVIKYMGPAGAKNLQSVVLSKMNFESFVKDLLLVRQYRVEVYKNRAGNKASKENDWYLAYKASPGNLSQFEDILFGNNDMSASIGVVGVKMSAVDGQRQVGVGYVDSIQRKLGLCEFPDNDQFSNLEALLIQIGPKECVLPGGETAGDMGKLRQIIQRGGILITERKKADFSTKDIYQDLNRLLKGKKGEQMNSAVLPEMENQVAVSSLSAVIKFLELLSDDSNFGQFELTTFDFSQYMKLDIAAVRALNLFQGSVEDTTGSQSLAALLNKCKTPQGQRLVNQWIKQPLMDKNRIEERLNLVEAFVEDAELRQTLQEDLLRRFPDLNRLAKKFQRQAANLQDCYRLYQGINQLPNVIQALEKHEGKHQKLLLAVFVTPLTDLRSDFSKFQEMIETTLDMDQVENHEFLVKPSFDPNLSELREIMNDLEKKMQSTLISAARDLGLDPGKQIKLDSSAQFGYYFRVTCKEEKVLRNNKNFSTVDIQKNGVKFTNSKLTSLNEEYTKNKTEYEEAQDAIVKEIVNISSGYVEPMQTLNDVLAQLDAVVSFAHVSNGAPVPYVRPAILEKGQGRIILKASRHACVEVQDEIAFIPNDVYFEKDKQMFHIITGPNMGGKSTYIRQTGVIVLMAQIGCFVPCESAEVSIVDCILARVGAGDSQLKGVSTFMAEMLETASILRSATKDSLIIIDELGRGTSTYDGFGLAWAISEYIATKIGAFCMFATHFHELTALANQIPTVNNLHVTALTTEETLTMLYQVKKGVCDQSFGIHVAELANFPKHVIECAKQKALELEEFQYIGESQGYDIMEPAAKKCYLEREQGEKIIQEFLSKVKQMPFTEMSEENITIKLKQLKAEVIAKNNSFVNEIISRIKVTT
Sequence of UniProt P55786 (P55786 whole entry, looked up): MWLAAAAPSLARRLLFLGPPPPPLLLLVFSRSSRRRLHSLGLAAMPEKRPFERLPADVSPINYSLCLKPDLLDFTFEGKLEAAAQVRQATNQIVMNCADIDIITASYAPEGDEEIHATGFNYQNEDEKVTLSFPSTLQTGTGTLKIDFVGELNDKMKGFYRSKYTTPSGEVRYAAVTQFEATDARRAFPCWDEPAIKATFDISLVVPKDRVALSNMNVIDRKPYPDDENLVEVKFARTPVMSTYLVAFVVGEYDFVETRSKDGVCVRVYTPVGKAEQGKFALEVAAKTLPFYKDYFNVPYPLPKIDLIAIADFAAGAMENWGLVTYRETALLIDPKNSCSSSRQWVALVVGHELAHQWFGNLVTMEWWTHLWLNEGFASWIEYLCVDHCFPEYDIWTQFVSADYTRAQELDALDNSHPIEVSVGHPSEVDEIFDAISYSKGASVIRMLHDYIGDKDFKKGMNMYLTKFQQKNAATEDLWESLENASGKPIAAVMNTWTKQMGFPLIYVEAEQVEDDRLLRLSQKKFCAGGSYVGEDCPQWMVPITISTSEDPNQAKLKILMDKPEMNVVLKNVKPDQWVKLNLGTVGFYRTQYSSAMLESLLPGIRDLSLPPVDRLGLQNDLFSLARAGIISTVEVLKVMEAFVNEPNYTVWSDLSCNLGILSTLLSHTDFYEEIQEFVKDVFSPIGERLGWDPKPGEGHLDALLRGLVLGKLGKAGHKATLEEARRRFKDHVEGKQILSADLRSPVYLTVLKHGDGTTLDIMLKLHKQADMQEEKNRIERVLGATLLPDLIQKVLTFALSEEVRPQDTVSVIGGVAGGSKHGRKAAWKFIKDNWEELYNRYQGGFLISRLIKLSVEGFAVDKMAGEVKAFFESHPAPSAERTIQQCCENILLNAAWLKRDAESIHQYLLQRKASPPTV
Sequence of UniProt Q9BRP4 (Q9BRP4 whole entry, looked up): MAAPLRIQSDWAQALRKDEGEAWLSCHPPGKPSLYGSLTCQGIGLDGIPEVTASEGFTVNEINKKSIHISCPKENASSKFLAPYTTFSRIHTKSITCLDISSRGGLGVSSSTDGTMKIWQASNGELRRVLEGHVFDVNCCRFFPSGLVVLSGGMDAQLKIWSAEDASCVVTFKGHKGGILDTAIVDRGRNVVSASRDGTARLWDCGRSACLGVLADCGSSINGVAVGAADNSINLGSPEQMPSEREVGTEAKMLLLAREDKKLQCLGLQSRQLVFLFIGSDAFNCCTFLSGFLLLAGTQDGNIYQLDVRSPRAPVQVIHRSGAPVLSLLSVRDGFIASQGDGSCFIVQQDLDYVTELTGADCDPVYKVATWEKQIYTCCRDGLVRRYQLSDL
Sequence of UniProt Q8N543 (Q8N543 whole entry, looked up): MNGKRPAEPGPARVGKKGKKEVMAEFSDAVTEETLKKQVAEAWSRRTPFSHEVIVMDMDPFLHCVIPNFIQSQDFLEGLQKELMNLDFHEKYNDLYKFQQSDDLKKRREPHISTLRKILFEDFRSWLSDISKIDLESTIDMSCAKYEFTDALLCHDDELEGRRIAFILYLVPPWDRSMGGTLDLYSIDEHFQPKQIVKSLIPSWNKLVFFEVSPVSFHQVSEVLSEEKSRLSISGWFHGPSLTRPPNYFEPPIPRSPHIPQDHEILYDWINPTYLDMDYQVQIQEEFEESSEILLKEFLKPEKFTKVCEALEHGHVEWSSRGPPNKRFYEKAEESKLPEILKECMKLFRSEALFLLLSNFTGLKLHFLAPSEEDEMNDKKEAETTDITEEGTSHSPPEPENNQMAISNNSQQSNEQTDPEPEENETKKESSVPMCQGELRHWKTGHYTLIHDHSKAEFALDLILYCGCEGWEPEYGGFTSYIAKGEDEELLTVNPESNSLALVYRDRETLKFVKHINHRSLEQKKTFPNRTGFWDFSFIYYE
Sequence of UniProt Q9BSU3 (Q9BSU3 whole entry, looked up): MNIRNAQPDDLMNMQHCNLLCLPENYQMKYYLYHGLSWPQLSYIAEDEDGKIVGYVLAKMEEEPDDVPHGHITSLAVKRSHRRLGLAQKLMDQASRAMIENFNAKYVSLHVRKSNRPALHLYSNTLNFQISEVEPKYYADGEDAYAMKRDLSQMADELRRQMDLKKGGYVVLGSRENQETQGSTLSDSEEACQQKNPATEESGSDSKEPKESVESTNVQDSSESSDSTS
Sequence of UniProt O14950 (O14950 whole entry, looked up): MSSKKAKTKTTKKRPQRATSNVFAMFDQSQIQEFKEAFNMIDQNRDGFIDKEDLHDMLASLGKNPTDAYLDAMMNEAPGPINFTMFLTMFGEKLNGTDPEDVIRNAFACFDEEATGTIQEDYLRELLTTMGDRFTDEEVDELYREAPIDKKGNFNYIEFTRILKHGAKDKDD

Target	log2 fold change [1]	log2 fold change [2]	log2 fold change [3]	log2 fold change [4]	log2 fold change [5]
NUDCD2 (UniProt Q8WVJ2)	-0.037	0.113	0.099	0.017	0.037
NPEPPS (UniProt P55786)	-0.044	0.064	0.159	-0.003	-0.051
NIPSNAP2 (UniProt C9J7B1)	-0.069	–	–	–	–
NGLY1 (UniProt Q96IV0)	-0.084	0.01	0.114	0.014	-0.046
MORC2 (UniProt Q9Y6X9)	-0.293	–	–	–	–
NR2C2 isoform 2 (UniProt P49116)	-0.011	0.046	0.059	0.042	0.024
PAAF1 (UniProt Q9BRP4)	-0.012	0.043	0.076	-0.014	0.008
OAT (UniProt P04181)	-0.019	0.083	0.05	-0.024	-0.045
MT-ATP6 (UniProt P00846)	-0.828 (active)	-0.065	0.076	-0.223	-0.035
NA (UniProt J3KR12)	-0.042	–	–	–	–
NKTR (UniProt P30414)	0.014	–	–	–	–
NIPSNAP3B (UniProt Q9BS92)	0.045	-0.031	0.017	-0.021	0.099
NUP160 (UniProt Q12769)	-0.013	0.043	0.038	0.014	0.044
NCOR1 (UniProt O75376)	-0.102	0.06	0.002	0.016	-0.111
MTHFD1 (UniProt P11586)	-0.059	0.024	0.018	-0.013	-0.019
MMADHC (UniProt Q9H3L0)	0.056	-0.155	0.057	0.088	0.077
NRF1 isoform 4 (UniProt Q16656)	-0.045	0.001	0.085	-0.043	-0.039
MXRA7 (UniProt P84157)	0.008	0.167	0.293	0.002	0.024
PAK1 isoform 2 (UniProt Q13153)	-0.152	0.097	-0.113	-0.02	-0.092
NA, A0A0B4J2A0	-0.035	-0.005	0.015	-0.097	-0.007
NOP2 isoform 4 (UniProt P46087)	0.184	-0.494	-0.694	0.409	-0.009
MYLK (UniProt Q15746)	-0.08	-0.053	0.096	0.118	-0.21
NUCKS1 (UniProt Q9H1E3)	0.044	-0.053	0.032	-0.029	-0.007
NUP205 (UniProt Q92621)	-0.004	0.035	0.08	-0.043	0.008
MT-ND1 (UniProt P03886)	-0.024	-0.12	-0.24	-0.102	0.177
PAFAH1B3 (UniProt Q15102)	-0.076	0.139	0.128	-0.132	-0.096
MON2 isoform 5 (UniProt Q7Z3U7)	-0.023	0.016	0.109	-0.025	-0.073
MSH3 (UniProt P20585)	0.008	0.085	0.052	-0.028	-0.087

Target	log2 fold change [1]	log2 fold change [2]	log2 fold change [3]	log2 fold change [4]	log2 fold change [5]
MPP1 (UniProt Q00013)	-0.055	-0.06	0.051	-0.024	0.013
MTHFS (UniProt P49914)	-0.075	0.035	-0.086	-0.023	-0.061
NDUFS8 (UniProt O00217)	-0.049	0.1	0.082	-0.023	-0.02
OSTC (UniProt Q9NRP0)	-0.031	0.048	0.063	-0.213	0.048
NEDD4L (UniProt Q96PU5)	0.014	0.038	0.039	0.054	0.027
NPM3 (UniProt O75607)	0.066	-0.08	-0.087	0.107	-0.019
NAA11 (UniProt Q9BSU3)	0.009	0.042	0.049	-0.12	-0.049
MYL12B (UniProt O14950)	0.028	0.054	0.009	-0.025	-0.077
MSH2 (UniProt P43246)	-0.041	0.051	0.105	-0.037	0.01
NCAPH (UniProt Q15003)	-0.067	0.011	0.109	-0.007	0.001
MOV10 (UniProt Q9HCE1)	0.067	-0.095	-0.095	0.145	0.057
NPC1 (UniProt O15118)	-0.034	-0.038	-0.017	0.009	0.049
OGFOD1 (UniProt Q8N543)	-0.02	0.047	0.041	-0.015	-0.007
NIPSNAP2 (UniProt O75323)	-0.038	0.008	0.036	-0.019	-0.051
NMRAL1 (UniProt Q9HBL8)	-0.12	-0.017	0.025	-0.139	-0.094
MRPL46 (UniProt Q9H2W6)	0	-0.1	-0.037	0.009	0.026
MYH10 isoform 3 (UniProt P35580)	-0.003	0.043	0.056	-0.023	-0.013
MRPS15 (UniProt P82914)	-0.035	0.077	-0.056	0.066	-0.097
MUL1 (UniProt Q969V5)	-0.002	0.006	0.044	-0.107	0.02
MINK1 (UniProt Q8N4C8)	-0.036	0.024	-0.01	0.037	0.005
NKAP (UniProt Q8N5F7)	-0.013	0.148	0.049	0.078	0.171
MRPS24 (UniProt Q96EL2)	-0.016	-0.026	-0.026	0.148	0.037
NFATC2IP (UniProt Q8NCF5)	-0.051	0.18	0.039	-0.088	0.156
NSDHL (UniProt Q15738)	0.029	0.047	0.019	0	-0.034
MTFR1L (UniProt Q9H019)	-0.036	-0.009	0.066	0.048	0.028
NEDD4 isoform 4 (UniProt P46934)	-0.006	0.103	0.081	0.002	-0.007
MITD1 (UniProt Q8WV92)	-0.058	0.022	-0.326	0.045	0.06
